# Several values for one entry are separate records, joined by “and”; a condition that tells them apart may be missing. Identical values can stand only once. The panel holds about 79,000 compounds, 15% with a hit somewhere; the sample as a whole holds those more often. A number with no mark means an inactive call. Activity calls are given as the source filed them. Cut-off read from the data, not from the text of the source: active = growth inhibition above about 70%; inactive = the rest.
# Columns and labels:
# [1] = NCI Yeast Anticancer Drug Screen. Data for the rad50 strain (AID 155);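 note: 0% = growth of vehicle-only cultures of the same strain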; settings: S. cerevisiae rad50 strain growth inhibition; at 50.0 µM; active compounds read high
# How it was run: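 Compounds were tested on a yeast strain with an engineered DNA damage repair alteration; the reported value is growth inhibition normalised to vehicle treatment.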
# [2] = NCI Yeast Anticancer Drug Screen. Data for the mec2-1 strain (AID 157); settings: S. cerevisiae mec2-1 strain, at 50.0 µM, active compounds read high
# How it was run: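 Vehicle-treated cultures served as reference for growth inhibition of compound-exposed mec2-1 yeast.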
# [3] = NCI Yeast Anticancer Drug Screen. Data for the sgs1 mgt1 strain (AID 161);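 note: 0% = growth of cultures given vehicle only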; settings: S. cerevisiae sgs1 mgt1 strain, at 50.0 µM, active compounds read high
# How it was run: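 Read-out: growth inhibition vs vehicle controls. Cells: mutant yeast strain deficient in DNA damage repair.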
# [4] = NCI Yeast Anticancer Drug Screen. Data for the cln2 rad14 strain (AID 165);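 note: 0% = growth equal to vehicle treated cultures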; settings: S. cerevisiae cln2 rad14 strain, at 50.0 µM, active compounds read high
# How it was run: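 Each compound was tested on cln2 rad14 yeast. Inhibition of growth was calculated against vehicle-exposed controls.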
# [5] = NCI Yeast Anticancer Drug Screen. Data for the bub3 strain (AID 167); settings: S. cerevisiae bub3 mutant strain, at 50.0 µM, active compounds read high
# How it was run: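 Growth of a checkpoint-deficient yeast mutant is measured after compound exposure. Values represent inhibition relative to vehicle.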
# [6] = NCI Yeast Anticancer Drug Screen. Data for the mlh1 rad18 strain (AID 175); settings: S. cerevisiae mlh1 rad18 strain growth inhibition; at 50.0 µM; active compounds read high
# How it was run: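 Vehicle-treated cultures served as the reference for growth inhibition in a yeast strain carrying DNA damage repair alterations exposed to each compound.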
SMILES,growth inhibition [1],growth inhibition [2],growth inhibition [3],growth inhibition [4],growth inhibition [5],growth inhibition [6]
c1ccc2c(c1)CC1OCN3CN(COC4Cc5ccccc5CC43)C1C2 (configuration not stated),0.75%,-4.7%,1.2%,-5.9%,-1.45%,-7.15%
CC1CCC2N(C1)CC1C3(O)CC45OC6(O)C(O)CCC4(C)C6CCC5C3(O)CC(O)C1(O)C2(C)O (configuration not stated),-19.9% and -2.1%,-17.9% and -31.1%,-2.9% and -17.4%,-21.6% and 9.15%,-31.2% and -0.4%,6.5% and -15.3%
CC1(Cl)CC2C(CC1Sc1nnnn1-c1ccccc1)C2(C)C (configuration not stated),-7.45%,-35.2%,-7.2%,-20.6%,-18.4%,-7.2%
OC(CN(C1CCCCC1)C1CCCCC1)c1ccc(Cl)c(Cl)c1 (configuration not stated),-3.1%,-30.9%,-14.4%,-36%,35.4%,-28.2%
CCCC(C)COC(=O)Cc1ccccc1 (configuration not stated),18.3%,18.2%,9.55%,-27.9%,4.3%,15.2%
CCCCC(CC)C(=O)O (configuration not stated),-12.6% and 33.9%,-0.3% and 11.5%,-1.65% and -1.3%,0.2% and 6%,-13.7% and 6.6%,-10.7% and 7%
CN(C)c1c2c(=O)n(C)c(=O)n(C)c2nc2cccc[n+]12,21.9%,22.9%,-5.2%,2.9%,5.95%,11.6%
CSc1nsc(-c2ccccc2)[s+]1,13%,-11.6%,2.95%,-74.5%,-9.2%,18%
CC12CCC(O)CC1CCC1C2CCC2(C)C(C3=CC(=O)OC3)CCC12O (configuration not stated),-42.8%,-33.6%,-18.8%,-10.2%,-23.2%,-20.1%
COC1=N[C@]2(O)C[C@]3(C)[C@@H](O)CC[C@H]3[C@@H]3CCC4=CC(=O)CC[C@]4(C)[C@]32S1,7.4%,10.6%,2.3%,-22.7%,33.8%,3.2%
Cc1ccc(CCl)c(C)c1,-21.1%,8.4%,-6.95%,-39%,5.45%,-19%
CC[N+](CC)(CC)CC,-16.7% and -6.2%,2.1% and -17.7%,6.6% and -1.6%,-10.4% and 2.05%,0.8% and -1.3%,-15.8% and -4.9%
CN(C)CCNC(=O)c1cccc(COC(=O)Nc2ccc(N(CCCl)CCCl)cc2)c1[N+](=O)[O-],-3.55%,-15.8%,1.2%,-49.8%,-3.65%,-11.9%
CN1c2ccccc2NP1(=S)c1ccccc1 (configuration not stated),69.5%,80% (active),95.2% (active),40.5%,55.9%,83.2% (active)
CCOP(=O)(OCC)/C(C#N)=C/c1ccoc1,-36%,-5.8%,-58.2%,-15.2%,-29.9%,-51%
NC(Cc1ccccc1)c1ccccc1 (configuration not stated),3.15% and -1.6%,-7.3% and -0.95%,0.3% and -16.8%,-36% and -23.1%,5.35% and 1.75%,14.8% and -0.1%
C=C1CC2CC[C@@]34CC5O[C@@H]6C(O[C@H]7CC[C@H](CC(=O)OC8C(C)C9OC%10C[C@]%11(C[C@@H]%12O[C@]%13(CC(C)[C@@H]%14O[C@H](C(O)CC(O)CO)C[C@@H]%14O%13)CC(C)[C@@H]%12O%11)OC%10CC9O[C@H]8C[C@H]8OC(CC[C@@H]1O2)C[C@@H](C)C8=C)OC7[C@@H]6O3)[C@H]5O4 (some centres not stated),87.3% (active),91.1% (active),90.6% (active),83.7% (active),91.1% (active),69.8%
CN(Cc1ccccc1)C1=NCCN1,-1.85%,7.1%,-2.95%,-47.8%,15.1%,9.95%
[N-]=[N+]=NC1=C(N=[N+]=[N-])c2cccc3cccc(c23)C1=O,46.3%,29.1%,55.3%,55.6%,21.1%,81.9% (active)

SMILES,growth inhibition [1],growth inhibition [2],growth inhibition [3],growth inhibition [4],growth inhibition [5],growth inhibition [6]
C=C(C)CCP(=S)(OCC)OCC,-27.9%,-18.3%,-24.2%,-22.7%,5.45%,-3.45%
O=C(O)CN(CCN(CC(=O)O)CC(=O)O)CC(=O)O.[Co+2],0.25%,-3.85%,13.2%,19.1%,16.4%,7.45%
CN(C)CCSC(c1ccccc1)c1ccc(Br)cc1 (configuration not stated),32.5%,20.1%,52.4%,58.6%,34.4%,62.2%
CN1CCCC2(CCCc3ccccc32)C1 (configuration not stated),14.2%,-33.1%,-25.9%,15.3%,-13.3%,-5.2%
COc1ccc2ccc3oc([N+](=O)[O-])cc3c2c1,14.8%,25.7%,-23.9%,-14%,-36%,-36%
Cc1ccc(C(C)(C)C)c(OP(=S)(S)Oc2cc(C)ccc2C(C)(C)C)c1.[Pb],5.9%,-1.85%,-1.3%,9.7%,-13.7%,7.3%
O=C=Nc1cccc(S(=O)(=O)F)c1,56.8%,4.15%,26%,28.4%,33.9%,11.9%
NC(CNC(=O)CBr)C(=O)O (configuration not stated),6.9%,18.1%,-3.25%,8.9%,-4.1%,-35.2%
Cc1ccc(S(=O)(=O)F)cc1,10.4%,-8.7%,2.1%,-14.7%,-1.3%,9.5%
O=C(O)C(F)(F)F.O=C(O)C(F)(F)F.O=C(O)C(F)(F)F.O=C(O)C(F)(F)F.[Rh].[Rh],26.8%,17.1%,22.1%,21.2%,21.4%,28%
COc1ccc(CC(N)c2ccccc2)cc1 (configuration not stated),8.25%,18.1%,6.4%,10.2%,12.8%,-3.5%
NC(Cc1ccccc1)c1ccccc1 (configuration not stated) (tested in a mixture with another compound),0.6%,-17.4%,-6.4%,9.7%,2.6%,2.55%
OC1=C2CCCCCC2=[N+]2CCCCC2C1 (configuration not stated),19.1%,33.6%,52.5%,-1.6%,32.2%,70.8% (active)
COc1cc2c(c(OC)c1OC)-c1ccc(O)c(=O)cc1[C@@H](NC(C)=O)CC2,24% and 43.6%,1.95% and 34.6%,54.9%,35.5%,62.5%,22.9% and -13.1%
CC([NH-])C(C)[NH-].CC([NH-])C(C)[NH-].CC([NH-])C(C)[NH-].[Cr+6] (configuration not stated),9.9%,22.8%,10.7%,2%,1.9%,8.15%
CCCC1NCCOC1(O)c1ccccc1 (configuration not stated),-11.2%,-8.35%,-1%,-16.4%,3.35%,-33.8%
CC(C)NCC(=O)c1ccc(O)c(O)c1,4.9% and -5.1%,-19.3% and 4.45%,-21.8%,-7.25%,-26.1%,7.7% and -10.9%
c1ccc(P(CCP(CCP(c2ccccc2)c2ccccc2)c2ccccc2)CCP(c2ccccc2)c2ccccc2)cc1 (configuration not stated),-5.15% and 0.15% and 8.05%,-5.7% and 34.8% and 10.3%,-18.6% and 18.4% and -0.95%,-8.05% and -20.2% and 7.15%,0.45% and 2.95% and 21.9%,-5.95% and 29.8% and 11.2%

# Source: PubChem BioAssay (NCI)
